Results as given in PubChem BioAssay (NCI).
This is part of a sample that, as a whole, favours compounds with a hit. Of some 83,000 tested, about 20% had one in any assay.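 The test compound was applied at a single concentration to cells in 96-well plates for 48 hours, and percent growth was recorded.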 Calls of active or inactive are those of the source. How the source made its calls: active means growth percent below 10; inactive means the rest.

Columns and labels:
Experiment in all cases: NCI-60 one-dose screen, 48 h (100 = growth as untreated, 0 = no growth, -100 = all killed)
Details in all cases: 10 µM unless noted
[1] = system: NCI-H226 lung
[2] = system: NCI-H322M lung
[3] = system: HOP-62 NSCLC
[4] = system: NCI-H460 lung
[5] = system: HOP-92 NSCLC
[6] = system: NCI-H522 lung
[7] = system: A549/ATCC NSCLC
[8] = system: 786-0 renal
[9] = system: COLO 205 colon

Measured: growth

Cn1cc(-c2csc(-c3cn(CCCN4CCOCC4)c4ccccc34)n2)c2cccnc21
inactive: [1] 75.7% | [2] 95.6% | [3] 97.4% | [4] 88.5% | [5] 67.7% | [6] 67.9% | [7] 79.3% | [8] 74.4% | [9] 73.9%

CNCc1cccc2c1OCCOCCOCCNS(=O)(=O)c1ccc(cc1)-c1cnc(N)c(n1)C(=O)N2
active: [4] 9.41% | [6] 9.67% | [9] -18.7%
inactive: [1] 24.5% | [2] 46.2% | [3] 26.4% | [5] 61.7% | [7] 46.3% | [8] 30.8%

COc1ccc(C(=O)/C=C/c2ccc(N3CCCCC3)cc2)cc1OC
inactive: [1] 72.7% | [2] 91.5% | [3] 98.3% | [4] 97.9% | [5] 69.9% | [6] 84.4% | [7] 90% | [8] 103% | [9] 100%

O=C(C1CCCCC1)[C@@H]1[C@]2(C(=O)NC3CCCCC32)[C@@H]2CCCN2[C@@]12C(=O)NC1CCC(Cl)CC12 (stereo partly drawn)
active: [1] -55.1% [100 µM] | [2] -95.1% [100 µM] | [4] -77.2% [100 µM] | [5] -89.9% [100 µM] | [6] -81.7% [100 µM] | [7] -82.9% [100 µM] | [8] -80.8% [100 µM]

C=C1CC[C@@H]2C(C)(C)[C@@H](O)CC[C@@]2(C)[C@@H]1COc1ccc2ccc(=O)oc2c1
inactive: [1] 66.1% | [2] 109% | [3] 103% | [4] 87.8% | [5] 86.8% | [6] 66.9% | [7] 58.7% | [8] 89.6% | [9] 92%

CC1(C)[C@@H](O[C@@H]2OC[C@@H](O[C@@H]3O[C@H](CO)[C@@H](O)[C@H](O)[C@H]3O[C@@H]3OC[C@@H](O)[C@H](O)[C@H]3O)[C@H](O)[C@H]2O[C@@H]2O[C@H](CO)[C@@H](O)[C@H](O)[C@H]2O)CC[C@]2(C)[C@H]3CC[C@]45OC[C@@]6(CC[C@](C)(C=O)C[C@H]64)[C@H](O)C[C@@]5(C)[C@]3(C)CC[C@@H]12
active: [1] -65.2% | [2] -86.9% | [3] -82.9% | [4] -63% | [6] -89.7% | [7] -73.6% | [8] -75% | [9] -93.9%

Cn1c2c(c3ccc(Cl)c(Cl)c31)C(C#N)C(C)(C)NC2=O (stereo not drawn)
inactive: [1] 59.4% | [2] 91.4% | [3] 90.7% | [4] 91% | [5] 72.8% | [6] 55.8% | [7] 89.5% | [8] 69.3% | [9] 92.2%

NC1=Nc2cc(OCCCCN3Cc4ccccc4C3)c(OCC3CC3)cc2C12CCCC2
inactive: [1] 37.7% | [2] 75.7% | [3] 73.2% | [4] 23.2% | [5] 29.4% | [6] 67.3% | [7] 67.5% | [8] 56.2%
active: [9] -74.5%

C=C1C(=O)O[C@H]2[C@H]1CC/C(CNC(=O)c1c[nH]c3ccc(F)cc13)=C\CC[C@@]1(C)O[C@@H]21
inactive: [1] 25.9% | [2] 82.9% | [3] 70.6% | [4] 85.7% | [7] 46.6%
active: [5] -42.3% | [6] -73.9% | [8] -59.5% | [9] -78.6%

CCN(CC)CCCOc1ccc2ncnc(Nc3ccc(Oc4cccc(C(F)(F)F)c4)c(Cl)c3)c2c1
active: [4] -87.7% | [6] -2.46% | [7] 5.61% | [8] -83.9% | [9] -36.7%
inactive: [1] 73.1% | [2] 16% | [3] 13.6% | [5] 27.3%

COc1ccc(/C=C/C(=O)c2cc3c(N)c(C(=O)Nc4cccc(Cl)c4C)sc3nc2C)cc1
active: [4] 0.238% | [6] -8.5% | [8] 4.44% | [9] -28.9%
inactive: [1] 34.8% | [2] 33.1% | [5] 39.2% | [7] 17.6%

COC(=O)c1ccc(NC(=O)Nc2ccc(C(=O)OC)cc2)cc1
inactive: [1] 99% | [2] 104% | [3] 106% | [4] 110% | [5] 85.7% | [6] 51.2% | [7] 94.7% | [8] 105%

CCn1c(-c2cc3c([nH]c4ccccc43)c(-c3cccc(O)c3)n2)n[nH]c1=S
inactive: [1] 75.9% | [2] 73.2% | [3] 18.3% | [4] 47.1% | [5] 12.7% | [7] 38% | [8] 13.5% | [9] 92.5%
active: [6] -10.6%

CCOC(=O)c1cc(C(=O)c2cc(OC)c(OC)c(OC)c2)n2ccccc12
active: [9] -31.8%
inactive: [1] 34.5% | [2] 49.7% | [3] 28.3% | [4] 14.2% | [5] 54.1% | [6] 26% | [7] 25.7% | [8] 35.5%

[2H]C([2H])([2H])Oc1ccc(F)cc1/C=C/C(=O)/C=C(/C=C/c1cc(F)ccc1OC([2H])([2H])[2H])OB(F)F
inactive: [1] 109% | [2] 108% | [3] 97.8% | [4] 95.5% | [6] 18.9% | [7] 90.8% | [8] 86.3% | [9] 57.6%

CC(=O)O[C@H]1C[C@@H]2C(C)(C)C(=O)CC[C@@]2(C)c2ccc(C(C)C)cc21
inactive: [2] 109% | [3] 109% | [4] 107% | [6] 98.3% | [7] 107% | [8] 93.9% | [9] 115%

CCOC(=O)c1c(C)nc2ccccc2c1/C=C/c1cccs1
inactive: [1] 72.4% | [2] 89.1% | [3] 84.7% | [4] 85.2% | [6] 57% | [7] 64.9% | [8] 89.7% | [9] 84.5%

O=C(NNC(=O)c1ccc(NC(=O)c2ccccn2)cc1)Nc1ccc2ccccc2c1
inactive: [1] 103% | [2] 103% | [3] 115% | [4] 110% | [5] 108% | [6] 105% | [7] 108% | [8] 111% | [9] 130%

O=C1/C(=C\c2ccccn2)c2ccccc2N1c1c(Cl)cccc1Cl
inactive: [1] 25.2% | [2] 61.4% | [3] 23.3% | [6] 36.8% | [7] 50.3%
active: [4] -29.3% | [5] -7.93% | [8] -81.4% | [9] -16.1%

COc1ccc2c(c1)CCc1[nH]nc(-c3cc(OC)c(OC)c(OC)c3)c1-2
inactive: [1] 41% | [2] 47% | [3] 12.9% | [5] 32.8%
active: [4] 3.92% | [6] -22.3% | [7] 5.04% | [8] 3.88% | [9] -64.6%

Cc1c2cccnc2c(C)c2c1c1cc(CO)ccc1n2C
inactive: [2] 26.8% | [6] 30.3% | [7] 20.9% | [8] 22.6% | [9] 19.1%
active: [1] -33.4% | [4] 0.162%
